The text below walks through data of PubChem BioAssay.

Test [1] is described as follows: compound effects on lung adenocarcinoma cell viability – A549, calcein-AM fluorescence, 48 h, basal, profiling panel (AID 1162). Also: test concentration not given here. The conditions noted are these: higher = more signal.
Test [2] is described as follows: compound effects on differentiated 3T3-L1 adipocyte viability – cell-based, 3T3-L1 adipocytes, calcein-AM fluorescence, 48 h, basal, profiling panel (AID 1163). Also: test concentration not given here. The following applies: 3T3-L1 adipocytes viability, higher = more signal.
Test [3] in a line: compound effects on hepatocellular carcinoma cell viability – HepG2, calcein-AM fluorescence, 48 h, basal, profiling panel (AID 1164). Also: test concentration not given here. The following applies: higher = more signal.
Test [4] is described as follows: compound effects on multiple myeloma cell viability – MM1S, calcein-AM fluorescence, 48 h, basal, profiling panel (AID 1165). Also: test concentration not given here. The conditions noted are these: higher = more signal.
Test [5] is described as follows: calcein-AM signal in unstimulated myeloma cells – cell-based, calcein-AM fluorescence, 48 h, PK04 Diversity Set, profiling panel (AID 1166).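 Also: cells grown under basal conditions without added stimulus; test concentration not given here.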 The following applies: RPMI8226 myeloma viability, higher = more signal.
Test [6] in a line: JC-1 mitochondrial signal, unstimulated HepG2 cells – cell-based, JC-1 fluorescence, 24 h, 100 nL compound, profiling panel (AID 1167). Also: test concentration not given here. The following applies: HepG2 mitochondrial potential, higher = more signal.
Test [7] can be described thus: JC-1 mitochondrial signal, unstimulated adipocytes – cell-based, JC-1 fluorescence, 3T3-L1 adipocytes, 24 h, 100 nL compound, profiling panel (AID 1168). Also: test concentration not given here. The following applies: JC-1 mitochondrial fluorescence, higher = more signal, called active from +8 up or from −8 down.
Test [8] can be described thus: JC-1 mitochondrial signal, unstimulated myeloma cells – cell-based, JC-1 fluorescence, RPMI8226, 24 h, 100 nL compound, profiling panel (AID 1169). Also: test concentration not given here. The following applies: JC-1 mitochondrial potential fluorescence, higher = more signal.
A short description of test [9]: JC-1 mitochondrial signal, unstimulated MM1S myeloma – cell-based, JC-1 fluorescence, 24 h, 100 nL compound, profiling panel (AID 1170). Also: test concentration not given here. The conditions noted are these: MM1S mitochondrial potential, higher = more signal.
The nature of test [10]: resazurin metabolic signal in A549 cells – cell-based, resazurin fluorescence, 24 h, PK04 Diversity Set, profiling panel (AID 1171). Also: test concentration not given here. The conditions noted are these: A549 viability, higher = more signal, called active from +8 up or from −8 down. In general terms: Resazurin is reduced to fluorescent resorufin, in cell work by metabolically active cells.
A short description of test [11]: resazurin metabolic signal in HepG2 cells – cell-based, resazurin fluorescence, 24 h, PK04 Diversity Set, profiling panel (AID 1172). Also: test concentration not given here. The conditions noted are these: HepG2 viability, higher = more signal.
Test [12] is described as follows: budding yeast growth changes without added modifier – OD600, strain BY4716, 24 h, basal condition, primary screen (AID 1173). The conditions noted are these: S. cerevisiae BY4716 growth, OD600, 24 h; higher = more signal, called active from +8 up or from −8 down.
The nature of test [13]: viability profiling in MM1S myeloma cells – cell-based, resazurin fluorescence, basal, 24 h, PK04 Diversity Set, profiling panel (AID 1174). Also: test concentration not given here. The conditions noted are these: higher = more signal, called active from +8 up or from −8 down.
Test [14] concerns the target Dihydroorotate dehydrogenase (quinone), mitochondrial (Plasmodium falciparum (isolate 3D7)) (UniProt Q08210). Briefly: inhibition of P. falciparum DHODH – biochemical, C-terminal His tag, absorbance 600 nm, primary screen (AID 1175).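 Also: recombinant parasite enzyme with a five histidine tag at its C terminus; test concentration not given here.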 The following applies: PfDHODH enzyme, DCIP absorbance 600 nm; higher = more signal, called active from +8 up or from −8 down.
Test [15] is described as follows: inhibition of PAO1 biofilm formation – strain PAO1, LB-PBS medium, absorbance 600 nm, primary screen (AID 1176). Also: test concentration not given here. The following applies: P. aeruginosa PAO1 growth/biofilm, A600, 12 h; higher = more signal.
Test [16] in a line: growth modulation of vineyard yeast isolate – strain RM11-1a, OD600, basal, 24 h, primary screen (AID 1177).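 Also: cultures grown under basal conditions with no added stressor; test concentration not given here.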 The following applies: S. cerevisiae RM11-1a growth, OD600, 24 h; higher = more signal, called active from +8 up or from −8 down.
Test [17] is described as follows: growth of efflux-deficient E. coli DRC39 – strain DRC39, OD650, 24 h, E. coli filamentation inducers, primary screen (AID 1178).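 Also: growth measured as culture turbidity by optical density at 650 nm; test concentration not given here.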 The conditions noted are these: E. coli DRC39 acrAB, higher = more signal, called active from +8 up or from −8 down.
Test [18] can be described thus: growth of efflux-deficient E. coli DRC39 – strain DRC39, OD650, 48 h, E. coli filamentation inducers, primary screen (AID 1179).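 Also: screen aims at cell division blockers that make cells filament.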 The conditions noted are these: E. coli DRC39 delta-acrAB growth, higher = more signal, called active from +8 up or from −8 down.
Test [19] can be described thus: viability profiling in RPMI8226 myeloma cells – cell-based, resazurin fluorescence, basal, 24 h, PK04 Diversity Set, profiling panel (AID 1180).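 Also: RPMI8826 multiple myeloma cell line at 5000 cells per well; test concentration not given here.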 The following applies: higher = more signal.
Test [20] deals with E3 ubiquitin-protein ligase XIAP (Homo sapiens) (UniProt P98170). Briefly: small molecules binding XIAP protein – biophysical, small-molecule microarray, fluorescence 635 nm, primary screen (AID 1181).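 Also: score merges 667 nm emission and signal to noise over triplicate slides.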 The following applies: higher = more signal.

Calls of active or inactive are those of the source. Unless noted, no rule for the calls is given here.

Sequence of E3 ubiquitin-protein ligase XIAP (Homo sapiens) (P98170 whole entry, looked up): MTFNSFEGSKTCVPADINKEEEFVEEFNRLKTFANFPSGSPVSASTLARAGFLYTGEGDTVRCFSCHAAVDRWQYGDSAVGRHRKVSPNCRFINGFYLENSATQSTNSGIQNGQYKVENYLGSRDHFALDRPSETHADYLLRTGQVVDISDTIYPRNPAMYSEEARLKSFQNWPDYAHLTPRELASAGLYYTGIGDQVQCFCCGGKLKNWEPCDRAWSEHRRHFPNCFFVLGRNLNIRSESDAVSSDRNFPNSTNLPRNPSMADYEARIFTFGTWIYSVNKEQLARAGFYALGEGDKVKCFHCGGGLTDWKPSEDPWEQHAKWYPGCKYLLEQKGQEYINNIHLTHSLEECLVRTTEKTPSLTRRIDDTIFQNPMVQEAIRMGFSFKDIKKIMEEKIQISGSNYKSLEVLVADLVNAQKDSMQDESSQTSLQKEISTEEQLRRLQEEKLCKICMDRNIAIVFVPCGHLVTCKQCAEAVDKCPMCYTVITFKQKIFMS
Sequence of Dihydroorotate dehydrogenase (quinone), mitochondrial (Plasmodium falciparum (isolate 3D7)) (Q08210 whole entry, looked up): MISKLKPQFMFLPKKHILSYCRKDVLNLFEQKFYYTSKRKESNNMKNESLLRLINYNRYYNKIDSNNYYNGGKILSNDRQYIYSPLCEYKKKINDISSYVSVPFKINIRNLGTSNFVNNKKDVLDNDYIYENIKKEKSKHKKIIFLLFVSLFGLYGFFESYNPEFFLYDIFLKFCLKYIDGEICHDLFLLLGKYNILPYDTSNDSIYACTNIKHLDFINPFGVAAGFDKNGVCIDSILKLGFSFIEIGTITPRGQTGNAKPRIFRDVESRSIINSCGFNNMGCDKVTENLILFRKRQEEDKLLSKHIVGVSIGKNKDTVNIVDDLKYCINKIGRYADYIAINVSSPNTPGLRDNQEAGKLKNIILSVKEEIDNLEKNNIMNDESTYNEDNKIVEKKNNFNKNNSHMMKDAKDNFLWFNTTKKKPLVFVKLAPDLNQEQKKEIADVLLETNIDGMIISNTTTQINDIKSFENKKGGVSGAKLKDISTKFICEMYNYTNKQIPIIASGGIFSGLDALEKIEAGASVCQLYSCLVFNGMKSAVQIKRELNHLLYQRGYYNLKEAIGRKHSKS

Take `CCCNC(=O)[C@@]1(Sc2ccc(C)cc2)CC(=O)N(C(C)C)[C@@H]1c1ccc(CO)cc1I`: the z-score in test [1] is 0.505; in test [2], 0.49; in test [3], -0.658; in test [4], -2.65; in test [5], -2.09; in test [6], 0.632. For the same compound, the z-score in test [7] was -0.769 (inactive); in [8], -0.919; in test [9] it was -1.02; in [10], -0.0866 (inactive); in [11], -0.202; in test [12], -1.18 (inactive). The z-score was -2.5 (inactive) in test [13]; 0.0714 (inactive) in test [15]; 0.29 (inactive) in test [16]; 0.337 (inactive) in test [17]; -0.202 (inactive) in test [18]; -2.53 in test [19]. The composite z-score in test [14] was -0.5 (inactive); in test [20], -0.039.
With `C=C(/C(=C/C[C@H](OC(=O)c1ccncc1)c1cccc(OCCO)c1)c1cnc2ccccc2c1)C(C)C`, the z-score in test [1] was -1.69; in test [2], -1.31; in [3], -3.17; in [4] it was -3.07; in test [5] it was -2.93; in test [6] it was -0.437. Besides, the z-score in test [7] was -0.649 (inactive); in test [8], -0.0462; in test [9], -0.888; in [10], -1.68 (inactive); in test [11], -0.982; in [12], -18.5 (active). In addition, the z-score in test [13] was -1.09 (inactive); in test [15], 0.285 (inactive); in test [16], -22.1 (active); in test [17], 0.116 (inactive); in [18] it was -0.147 (inactive); in test [19], -0.911. The composite z-score in [14] was -25.3 (active); in test [20], 0.329.
In the case of `C=C(/C(=C/C[C@H](OC(=O)c1ccncc1)c1ccccc1OCCO)c1cnc2ccccc2c1)C(C)C`, the z-score in test [1] was 0.0894; in test [2], -0.253; in [3] it was -0.444; in [4] it was -1.26; in test [5], -0.906; in test [6], 0.96. For the same compound, the z-score in [7] is -0.482 (inactive); in [8] it was -0.331; in test [9], -0.174; in [10] it was 1.35 (inactive); in test [11], 0.495; in test [12], -0.147 (inactive). The z-score in test [13] is -0.632 (inactive); in test [15], 1.07 (inactive); in test [16], -0.07 (inactive); in test [17] it was 0.395 (inactive); in test [18], 0.313 (inactive); in test [19], 0.262. Besides, the composite z-score in [14] is -3.77 (inactive); in test [20], -0.0771.
Take `COCCOC(=O)N1C(=O)[C@@]2(c3cc(C#CC4=CCCCC4)ccc31)[C@H](C(=O)N1CCCCCCC1)[C@H]1C(=O)O[C@H](c3ccccc3)[C@H](c3ccccc3)N1[C@@H]2c1ccc(OCCO)cc1`: the z-score is 0.382 in [1]; 1.74 in test [2]; -0.214 in test [3]; -0.774 in test [4]; -0.779 in [5]; 0.225 in test [6]. The z-score was -3.07 (inactive) in test [7]; -0.674 in [8]; -1.14 in [9]; -0.223 (inactive) in test [10]; 0.111 in test [11]; -0.145 (inactive) in test [12]. Besides, the z-score in [13] was -0.341 (inactive); in test [15], 2.26 (inactive); in test [16], 1.16 (inactive); in test [17] it was -0.427 (inactive); in test [18], -0.311 (inactive); in test [19] it was 0.169. The composite z-score in test [14] was -1.9 (inactive); in test [20] it was 0.144.
`COC(=O)[C@@]1(Cc2ccccc2)[C@H]2c3cc(C(=O)N4CCCC4)n(CCSCCO)c3C[C@H]2CN1C(=O)c1ccccc1`: the z-score in test [1] was -0.52; in test [2], 0.629; in test [3], 0.422; in test [4], -0.451; in test [5], -0.874; in [6], 0.59. In addition, the z-score is -1.19 (inactive) in [7]; 0.26 in [8]; 0.0172 in test [9]; -0.845 (inactive) in test [10]; -1.19 in [11]; 0.712 (inactive) in [12]. In addition, the z-score in test [13] was -1.63 (inactive); in [15] it was 0.824 (inactive); in test [16], 0.53 (inactive); in test [17], -1.01 (inactive); in [18] it was -0.853 (inactive); in test [19] it was -1.68. The values for the composite z-score in test [14] and in test [20] were -0.337 (inactive) and 0.361, respectively.
On to `C=C(COC)/C(=C/C[C@@H](OC(=O)c1ccncc1)c1ccccc1OCCO)c1cc(C(=O)OC)ccc1OC`, for which the z-score in [1] was 2.37; in test [2], -0.193; in [3], -0.11; in test [4], -3.29; in [5], -1.63; in [6] it was 1.35. The z-score in test [7] was -1.04 (inactive); in [8] it was -0.735; in test [9], -1.9; in test [10] it was 0.314 (inactive); in test [11], 0.106; in test [12] it was -1.35 (inactive). Besides, the z-score in [13] was -1.03 (inactive); in test [15], 0.825 (inactive); in test [16], 0.0248 (inactive); in test [17] it was 0.404 (inactive); in test [18] it was 0.32 (inactive); in test [19], -1.35. Also, the values for the composite z-score in test [14] and in test [20] were -4 (inactive) and -0.211, respectively.
Take `C=C(CCCC)/C(=C/C[C@H](OC(C)=O)c1ccc(OCCO)cc1)c1cc(C(=O)OC)ccc1OC`: the z-score in test [1] was 0.899; in test [2], 1.18; in [3] it was 1.74; in test [4] it was -2.88; in test [5], -1.83; in test [6], 2.2. For the same compound, the z-score in [7] was 0.151 (inactive); in test [8] it was -0.864; in test [9], -0.957; in test [10], 1.09 (inactive); in test [11], 0.757; in test [12] it was -1.06 (inactive). In addition, the z-score was -0.0396 (inactive) in test [13]; 0.825 (inactive) in test [15]; -0.0587 (inactive) in [16]; 0.487 (inactive) in [17]; 0.371 (inactive) in [18]; 0.621 in [19]. Also, the results for the composite z-score in [14] and in test [20] were -0.793 (inactive) and 0.0977, respectively.
Regarding `COc1ccc([Si](C)(C)[C@H]2[C@H](CC(=O)N3Cc4ccccc4C[C@H]3CO)O[C@@]3(C(=O)N(Cc4ccc(N5C(=O)c6cccc7cccc5c67)cc4)c4ccccc43)[C@@H]2C)cc1`, the z-score in [1] was -0.0678; in [2], 0.314; in test [3] it was 0.898; in [4], -0.769; in [5], -0.874; in test [6], 2.5. Further, the z-score is -0.178 (inactive) in [7]; -1.22 in test [8]; -0.862 in [9]; 0.0918 (inactive) in test [10]; 0.716 in test [11]; 0.21 (inactive) in [12]. Further, the z-score in test [13] was -2 (inactive); in [15], 1.13 (inactive); in test [16] it was 1.77 (inactive); in test [17], 0.929 (inactive); in test [18], 0.472 (inactive); in [19], -0.737. For the same compound, the composite z-score in test [14] is -0.934 (inactive); in test [20], -0.063.
On to `COc1ccc(C(O)C2C=CC3C(=O)N(c4ccccc4)C(=O)C3N2Nc2ccccc2F)cc1` (stereo not given), for which the z-score in test [1] is -0.775; in [2] it was 0.406; in test [3], -0.596; in [4] it was -0.808; in test [5], -2.08; in test [6], -0.334. In addition, the z-score is -0.149 (inactive) in test [7]; -0.288 in test [8]; -0.855 in [9]; 0.21 (inactive) in [10]; -0.229 in test [11]; -0.359 (inactive) in test [12]. Further, the z-score is -0.0646 (inactive) in test [13]; 0.987 (inactive) in test [15]; -0.687 (inactive) in [16]; -0.548 (inactive) in test [17]; -0.869 (inactive) in test [18]; 0.435 in test [19]. In addition, the composite z-score is -0.0377 (inactive) in test [14] and 0.483 in [20].
